Several values for one entry are separate records, joined by “and”; a condition that tells them apart may be missing. Identical values can stand only once. Results filed as inconclusive are left out. The source holds several records for some structures; these can differ, active in one and inactive in another. Activity calls are given as the source filed them. Unless noted, calls follow the shape of the dose curve; as a rule, active = well fitted curve in the direction sought with a large enough effect in the repeat runs; inconclusive = weak or mixed curves; inactive = no such curve, though single readings can be large; an effect the other way counts as inactive or inconclusive.
Key:
[1] = molecular target: Thyrotropin receptor (Homo sapiens) (UniProt P16473); assay: qHTS assay to identify small molecule agonists of the thyroid stimulating hormone receptor (TSHR) signaling pathway (AID 1224843; calls by dose curve; also: nearly all actives have a fitted effect of over 45% in size; also: potency is read from the fitted curve at half-maximal effect)
Chain of Thyrotropin receptor (Homo sapiens) (P16473 whole entry, looked up): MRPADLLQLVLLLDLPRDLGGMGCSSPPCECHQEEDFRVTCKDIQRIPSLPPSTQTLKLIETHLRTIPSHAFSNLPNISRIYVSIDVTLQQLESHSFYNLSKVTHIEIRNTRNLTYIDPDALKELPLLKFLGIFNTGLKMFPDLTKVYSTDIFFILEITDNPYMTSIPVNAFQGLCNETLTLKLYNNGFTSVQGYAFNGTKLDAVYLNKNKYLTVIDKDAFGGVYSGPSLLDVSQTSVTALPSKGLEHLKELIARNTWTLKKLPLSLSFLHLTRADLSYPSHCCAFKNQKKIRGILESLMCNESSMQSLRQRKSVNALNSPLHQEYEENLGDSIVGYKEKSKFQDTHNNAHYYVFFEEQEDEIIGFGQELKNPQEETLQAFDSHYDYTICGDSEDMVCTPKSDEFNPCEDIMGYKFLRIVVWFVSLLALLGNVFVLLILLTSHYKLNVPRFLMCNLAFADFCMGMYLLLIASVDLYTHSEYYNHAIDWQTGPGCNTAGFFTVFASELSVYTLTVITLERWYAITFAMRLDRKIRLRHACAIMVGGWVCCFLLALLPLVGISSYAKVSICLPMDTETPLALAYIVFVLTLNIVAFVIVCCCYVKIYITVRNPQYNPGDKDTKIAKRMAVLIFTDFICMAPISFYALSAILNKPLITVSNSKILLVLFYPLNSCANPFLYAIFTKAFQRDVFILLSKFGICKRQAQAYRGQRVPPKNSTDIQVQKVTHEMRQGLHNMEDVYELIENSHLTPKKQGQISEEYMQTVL
Method in brief: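 Compounds are titrated over 15 concentrations, in triplicate, onto TSHR-HEK293 cells seeded at 800/well. Plates sit 30 min at room temperature before cAMP-d2 and anti-cAMP cryptate are added; signal is read after a further hour.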

[2] = qHTS assay to identify small molecule agonists of the hypoxia (HIF-1) signaling pathway - cell viability counter screen (AID 1224844; calls by dose curve; also: nearly all actives have a fitted effect of over 50% in size; also: potency is read from the fitted curve at half-maximal effect)
Method in brief: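 Cytotoxicity was measured in parallel with the HRE-driven beta-lactamase readout: after 17 hrs of compound exposure at 37C, HRE-bla ME-180 cells received CellTiter-Glo and luminescence was recorded 30 min later.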

[3] = qHTS assay to identify small molecule agonists of the hypoxia (HIF-1) signaling pathway (AID 1224846; active = well fitted activation curve with a large enough effect in the signal ratio in the repeat runs, not every such curve was filed as active; the % refers to the signal ratio)
Method in brief: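 Compounds from the Tox21 10K library, dissolved in DMSO, are tested for induction of a hypoxia response element–controlled beta-lactamase reporter in ME-180 cells. Exposure lasts 17 hrs at 37C after a 5 hr settling period, followed by CCF4-AM FRET substrate.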

[4] = qHTS RealTime-Glo MT Cell Viability Assay in HepG2 cells - 24 hour (AID 1224867); also: nearly all actives have a fitted effect of over 50% in size; also: potency is read from the fitted curve at half-maximal effect
Method in brief: (§1)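 qHTS, HepG2, 600 cells/well, RealTime-Glo (NanoLuc + prosubstrate) added with cells; 5 h preincubation; DMSO compound addition; 37 C; luminescence at 0/8/16/24/32/40 h.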

[5] = qHTS RealTime-Glo MT Cell Viability Assay in HEK293 cells - 32 hour (AID 1224868); also: nearly all actives have a fitted effect of over 50% in size; also: potency is read from the fitted curve at half-maximal effect
Method in brief: (§2)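 Assay medium contained NanoLuc luciferase plus cell-permeant prosubstrate, added with HEK293 cells at 600 cells/well. After 5 h at 37 C/5% CO2 compounds were added; plates stayed at 37 C for 40 h with serial luminescence reads.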

[6] = A CellTox Green Cytotoxicity Assay to monitor cytotoxicity in HEK293 cells - 0 hour (AID 1224869); also: nearly all actives have a fitted effect of over 50% in size
Method in brief: (§3)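 Cells (HEK293, 600/well) and dye reagent are dispensed together. After 5 h at 37 C, 23 nL compound is pinned in. Plates stay at 37 C for 40 h with fluorescence read at 0h, 8h, 16h, 24h, 32h and 40h.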

[7] = qHTS RealTime-Glo MT Cell Viability Assay in HepG2 cells - 40 hour (AID 1224870); also: nearly all actives have a fitted effect of over 50% in size; also: potency is read from the fitted curve at half-maximal effect
Method in brief: (§4)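 HepG2 cells mixed with RealTime-Glo MT reagents (NanoLuc plus cell-permeant prosubstrate) were seeded at 600 cells/well, incubated 5 h at 37 C/5% CO2, then pinned with compounds in DMSO; nonlytic luminescence tracked viability during 40 h treatment.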

[8] = A CellTox Green Cytotoxicity Assay to monitor cytotoxicity in HEK293 cells - 40 hour (AID 1224871); also: nearly all actives have a fitted effect of over 45% in size; also: potency is read from the fitted curve at half-maximal effect
Method in brief: as §3

[9] = qHTS RealTime-Glo MT Cell Viability Assay in HEK293 cells - 16 hour (AID 1224872); also: nearly all actives have a fitted effect of over 50% in size; also: potency is read from the fitted curve at half-maximal effect
Method in brief: as §2

[10] = qHTS RealTime-Glo MT Cell Viability Assay in HepG2 cells - 8 hour (AID 1224873); also: nearly all actives have a fitted effect of over 55% in size
Method in brief: as §4

[11] = qHTS RealTime-Glo MT Cell Viability Assay in HEK293 cells - 40 hour (AID 1224874); conditions: RealTime-Glo luminescence; max response: stronger effect = lower value; also: nearly all actives have a fitted effect of over 50% in size; also: potency is read from the fitted curve at half-maximal effect
Method in brief: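 Real-time viability in HEK293: signal arises when living cells convert a prosubstrate for NanoLuc in the medium, so luminescence tracks viable cell number. Compound (23 nL, DMSO) added 5 h post-seeding; kinetic reads at 0–40 h, 37 C.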

[12] = A CellTox Green Cytotoxicity Assay to monitor cytotoxicity in HEK293 cells - 24 hour (AID 1224875); also: nearly all actives have a fitted effect of over 45% in size; also: potency is read from the fitted curve at half-maximal effect
Method in brief: as §3

[13] = A CellTox Green Cytotoxicity Assay to monitor cytotoxicity in HepG2 cells - 16 hour (AID 1224876); also: nearly all actives have a fitted effect of over 45% in size; also: potency is read from the fitted curve at half-maximal effect
Method in brief: (§5)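 Cells and non-lytic dye reagent are dispensed together (600 HepG2 cells/well) and incubated 5 h before DMSO compound transfer. Kinetic fluorescence is then recorded in the same wells during 40 h at 37 C.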

[14] = A CellTox Green Cytotoxicity Assay to monitor cytotoxicity in HepG2 cells - 24 hour (AID 1224878); also: nearly all actives have a fitted effect of over 45% in size; also: potency is read from the fitted curve at half-maximal effect
Method in brief: as §5

[15] = A CellTox Green Cytotoxicity Assay to monitor cytotoxicity in HepG2 cells - 40 hour (AID 1224879); also: nearly all actives have a fitted effect of over 40% in size; also: potency is read from the fitted curve at half-maximal effect
Method in brief: as §5

[16] = qHTS assay to identify small molecule agonists of H2AX - cell viability counter screen (AID 1224847; calls by dose curve; also: nearly all actives have a fitted effect of over 30% in size; also: potency is read from the fitted curve at half-maximal effect)
Method in brief: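 CHO-K1 wt, 1000 cells/well, o/n 37C; cpds 15 conc, 3 h 37C, 0.76% DMSO; CellTiter-Glo, 30 min RT, luminescence.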

[17] = qHTS assay to identify small molecule antagonists of the estrogen related receptor (ERR) signaling pathway from Tox21 library (AID 1224848); also: nearly all actives have a fitted effect of over 50% in size; also: potency is read from the fitted curve at half-maximal effect
Method in brief: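 First, 2,000 ERR cells per well were plated and held 6 h at 37 C/5% CO2. Next, compounds in DMSO were pinned in and left 18 h at 37 C. Finally, ONE-Glo was added and luminescence read after 30 min at room temperature.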

[18] = qHTS assay to identify small molecule agonists of the estrogen related receptor (ERR) signaling pathway from Tox21 library (AID 1224849; calls by dose curve; also: nearly all actives have a fitted effect of over 15% in size); conditions: ERR reporter cell line, ONE-Glo luciferase, 18 h
Method in brief: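 Cells carrying the ERR reporter were plated and allowed to settle for 6 h, exposed to library compounds for 18 h at 37 C, then lysed with ONE-Glo and luminescence measured.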

[19] = qHTS RealTime-Glo MT Cell Viability Assay in HepG2 cells - 32 hour (AID 1224877); also: nearly all actives have a fitted effect of over 55% in size; also: potency is read from the fitted curve at half-maximal effect
Method in brief: as §1

[20] = qHTS assay to identify small molecule agonists of H2AX (AID 1224845; active = well fitted activation curve with a large enough effect in the signal ratio in the repeat runs, not every such curve was filed as active; the % refers to the signal ratio)
Method in brief: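 Wild-type CHO-K1 cells plated overnight, then exposed 3 hr at 37C to compounds at 15 concentrations (0.76% DMSO). Lysed, then HTRF anti-pH2AX(S139)-cryptate/anti-H2AX-d2 detection after 24 hr at room temperature; emissions 665 and 620 nm.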

[21] = at 92.4 µM (top of the series) unless noted
% is scaled to controls: 0 for no effect and ±100 for the full control effect.

C=CC(=O)OC
inactive: Potency [1] | Potency [2] | outcome [3] | Potency [4] | Potency [5] | Potency [6] | Potency [7] | Potency [8] | Potency [9] | Potency [10] | max response [11] 0.596% | Potency [12] | Potency [13] | Potency [14] | Potency [15]

O=C1C(=O)c2cccc3cccc1c23
inactive: Potency [1] | Potency [2] | outcome [3] | Potency [16] | Potency [4] | Potency [6] | Potency [8] | Potency [13] | Potency [14] | Potency [15]
active: Potency [7] 17.4 µM

CNP(=O)(OC)Oc1ccc(C(C)(C)C)cc1Cl (stereo not given)
inactive: Potency [1] | Potency [2] | outcome [3] | activity change, positive = activation [18, 21] -37.4% | Potency [4] | Potency [6] | Potency [7] | Potency [10] | Potency [19]
active: Potency [17] 48.6 µM | Potency [15] 54.9 µM

NS(=O)(=O)C(F)(F)C(F)(F)C(F)(F)C(F)(F)C(F)(F)C(F)(F)C(F)(F)C(F)(F)F
inactive: Potency [1] | Potency [20] | outcome [3] | Potency [16] | Potency [17] | activity change, positive = activation [18, 21] -39.9% | Potency [4] | Potency [5] | Potency [6] | Potency [7] | Potency [8] | Potency [9] | Potency [10] | max response [11] -4.36% | Potency [12] | Potency [13] | Potency [19]

N#CCC#N
inactive: Potency [1] | Potency [2] | outcome [3] | Potency [4] | Potency [5] | Potency [6] | Potency [7] | Potency [8] | Potency [10] | max response [11] -1.97% | Potency [12] | Potency [13] | Potency [14]

c1cc2ccc3cccc4ccc(c1)c2c34
active: Potency [1] 7.19 µM | Potency [17] 50.9 µM
inactive: Potency [2] | outcome [3] | activity change, positive = activation [18, 21] -47.4% | Potency [4] | Potency [5] | Potency [6] | Potency [7] | Potency [8] | Potency [9] | Potency [10] | max response [11] -0.186% | Potency [12] | Potency [13] | Potency [19] | Potency [14]

OC(c1ccc(Cl)cc1)(c1ccc(Cl)cc1)c1cccnc1
inactive: activity change, positive = activation [18, 21] -55.6% | Potency [6] | Potency [7] | Potency [8] | Potency [12] | Potency [13] | Potency [14] | Potency [15]
active: Potency [1] 30.6 µM | Potency [17] 48.6 µM | Potency [9] 38.9 µM | Potency [11] 38.9 µM

C[C@@H]1CC[C@H]2[C@@H](C)C(=O)O[C@@H]3O[C@@]4(C)CC[C@@H]1[C@]32OO4
active: Potency [17] 0.944 µM
inactive: Potency [1] | Potency [2] | outcome [3] | activity change, positive = activation [18, 21] -38.3% [at 42.5 µM] | Potency [4] | Potency [5] | Potency [6] | Potency [7] | Potency [8] | Potency [9] | Potency [10] | max response [11] -5.45% | Potency [13] | Potency [19] | Potency [14] | Potency [15]

O=Cc1ccc2c(c1)OCO2
inactive: Potency [1] | Potency [2] | outcome [3] | Potency [16] | Potency [4] | Potency [5] | Potency [6] | Potency [7] | Potency [8] | Potency [9] | Potency [10] | max response [11] 0.0881% | Potency [12] | Potency [13] | Potency [19] | Potency [14]

O=C(CCl)c1ccc(Cl)cc1Cl
inactive and 19 µM (active): Potency [4]
inactive and 16.9 µM (active): Potency [7]
inactive and 21.3 µM (active): Potency [19]
inactive and 23.9 µM (active): Potency [13] | Potency [14]
inactive: Potency [1] | outcome [3] | Potency [17] | activity change, positive = activation ([18]; at 42.5 µM (top of the series)) -19% | activity change, positive = activation ([18]; at 92.4 µM (top of the series)) -9.77% | Potency [6]
active: Potency [5] 3.01 µM | Potency [8] 8.49 µM | Potency [9] 4.25 µM | Potency [11] 17.3 µM and 2.39 µM | Potency [12] 10.7 µM

O=S1OC[C@@H]2[C@H](CO1)[C@]1(Cl)C(Cl)=C(Cl)[C@@]2(Cl)C1(Cl)Cl (stereo not given in full)
inactive: Potency [6] | Potency [7]
active: Potency [1] 10.9 µM | Potency [2] 43.6 µM | Potency [16] 20.1 µM

CC[C@H]1C[C@H]2[C@@H]3CCC4=CC(=O)CC[C@@H]4[C@H]3CC[C@]2(C)[C@H]1O
active: Potency [17] 29.8 µM | Potency [11] 23.9 µM | Potency [15] 21.3 µM
inactive: Potency [1] | Potency [2] | outcome [3] | activity change, positive = activation [18, 21] -38.2% [at 42.5 µM] | Potency [4] | Potency [6] | Potency [7] | Potency [10] | Potency [12] | Potency [13]

NNC(=O)c1cccnc1
inactive: Potency [1] | Potency [2] | outcome [3] | Potency [4] | Potency [5] | Potency [6] | Potency [7] | Potency [8] | Potency [9] | Potency [10] | max response [11] 12.4% | Potency [12] | Potency [13] | Potency [14] | Potency [15]

CCOS(C)(=O)=O
inactive: Potency [1] | Potency [2] | outcome [3] | Potency [4] | Potency [5] | Potency [6] | Potency [8] | Potency [9] | Potency [10] | max response [11] -7.66% | Potency [12] | Potency [13] | Potency [19] | Potency [14] | Potency [15]

O=C(CBr)Nc1ccc(Cl)cc1C(=O)c1ccccc1F
inactive: Potency [1] | Potency [2] | Potency [16] | Potency [17] | activity change, positive = activation [18, 21] -13.3% [at 42.5 µM] | Potency [4] | Potency [5] | Potency [6] | Potency [7] | Potency [8] | Potency [9] | Potency [10] | max response [11] -13.4% | Potency [12] | Potency [13] | Potency [19] | Potency [14]

O=C1c2ccccc2C(=O)C1C(=O)C(c1ccccc1)c1ccccc1
inactive: Potency [1] | activity change, positive = activation [18, 21] -7.49% [at 42.5 µM] | Potency [4] | Potency [5] | Potency [6] | Potency [7] | Potency [8] | Potency [9] | Potency [10] | max response [11] 3.22% | Potency [12] | Potency [13] | Potency [19] | Potency [14] | Potency [15]

From PubChem BioAssay (Tox21)
